PubChem BioAssay AID1159580 (chemical genetic matrix, 2015)
About 2,000 (36%) of roughly 5,500 compounds were called active. Not shown: some 18% with an inconclusive outcome. Rule as the data show it: active = normalized growth mostly below about 0.91 (no sharp cut-off); inconclusive = no clear call, values can overlap the other calls; inactive = mostly above about 0.92. The list shows a part of the results.

Test: chemical genetic growth profiling, strain panel (AID 1159580);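 also: tested at 20 µM; growth read once vehicle control cultures reached saturation at 30 °C; 1 = growth at the plate median or of vehicle wells; lower values mean less growth of the strain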
Details: growth OD
[1] = S. cerevisiae deletion strains, locus YAL013W, strain DEP1, hits give low values
[2] = S. cerevisiae deletion strains, locus YJR075W, strain HOC1, hits give low values
[3] = S. cerevisiae deletion strains, locus YMR307W, strain GAS1, hits give low values
[4] = S. cerevisiae deletion strains, locus YNL322C, strain KRE1, hits give low values
[5] = S. cerevisiae deletion strains, locus YPL055C, strain LGE1, hits give low values
[6] = S. cerevisiae deletion strains, locus YBR229C, strain ROT2, hits give low values
[7] = S. cerevisiae deletion strains, locus YCL061C, strain MRC1, hits give low values
[8] = S. cerevisiae deletion strains, locus YDL101C, strain DUN1, hits give low values
[9] = S. cerevisiae deletion strains, locus YDL134C, strain PPH21, hits give low values
[10] = S. cerevisiae deletion strains, locus YDR150W, strain NUM1, hits give low values
[11] = S. cerevisiae deletion strains, locus YEL061C, strain CIN8, hits give low values
[12] = S. cerevisiae deletion strains, locus YGR078C, strain PAC10, hits give low values
[13] = S. cerevisiae deletion strains, locus YHR030C, strain SLT2, hits give low values
[14] = S. cerevisiae deletion strains, locus YHR087W, strain rtc3, hits give low values
[15] = S. cerevisiae deletion strains, locus YJR043C, strain POL32, hits give low values
[16] = S. cerevisiae deletion strains, locus YKL190W, strain CNB1, hits give low values
[17] = S. cerevisiae deletion strains, locus YLR039C, strain RIC1, hits give low values
[18] = S. cerevisiae deletion strains, locus YLR058C, strain SHM2 (second series), hits give low values
[19] = S. cerevisiae deletion strains, locus YLR085C, strain ARP6, hits give low values
[20] = S. cerevisiae deletion strains, locus YLR262C, strain YPT6, hits give low values
[21] = S. cerevisiae deletion strains, locus YML094W, strain GIM5, hits give low values
[22] = S. cerevisiae deletion strains, locus YMR219W, strain ESC1, hits give low values
[23] = S. cerevisiae deletion strains, locus YMR263W, strain SAP30, hits give low values
[24] = S. cerevisiae deletion strains, locus YNL128W, strain TEP1, hits give low values
[25] = S. cerevisiae deletion strains, locus YNL153C, strain GIM3, hits give low values
[26] = S. cerevisiae deletion strains, locus YNL298W, strain CLA4 (second series), hits give low values
[27] = S. cerevisiae deletion strains, locus YNR030W, strain Alg12, hits give low values
[28] = S. cerevisiae deletion strains, locus YOL006C, strain TOP1, hits give low values
[29] = S. cerevisiae deletion strains, locus YPL241C, strain CIN2, hits give low values
[30] = S. cerevisiae deletion strains, locus YPR135W, strain CTF4, hits give low values
[31] = S. cerevisiae deletion strains, locus YJL187C, strain SWE1, hits give low values
[32] = S. cerevisiae strains, strain wild type, hits give low values

Measured: normalized growth

CN1CCc2cccc(Cl)c2CC1
inactive: [1] 0.986 | S. cerevisiae deletion strains, locus YAL040C, strain CLN3, hits give low values 1 | S. cerevisiae deletion strains, locus YCL061C, strain MRC1 (second series), hits give low values 1.01 | S. cerevisiae deletion strains, locus YDR363W, strain ESC2, hits give low values 1 | S. cerevisiae deletion strains, locus YER002W, strain NOP16, hits give low values 1 | [2] 0.993 | [3] 1.01 | S. cerevisiae deletion strains, locus YNL175C, strain NOP13, hits give low values 1.01 | S. cerevisiae deletion strains, locus YNL197C, strain WHI3, hits give low values 1.01 | S. cerevisiae deletion strains, locus YNL224C, strain SQS1, hits give low values 1 | [4] 1 | S. cerevisiae deletion strains, locus YOR083W, strain WHI5 (second series), hits give low values 1.01 | [5] 0.998

Cc1cccc2c1N(C(=S)Nc1ccccc1Cl)CCC2
inactive: [1] 0.966 | [8] 0.972 | [10] 1.01 | S. cerevisiae deletion strains, locus YGR229C, strain SMI1, hits give low values 0.997 | [15] 0.997 | [18] 0.95 | [23] 0.915 | [24] 0.914 | [4] 0.989 | [27] 0.906 | [5] 0.93 | [29] 0.859
active: [6] 0.821 | [7] 0.898 | [9] 0.911 | [11] 0.845 | [12] 0.907 | [13] 0.331 | [14] 0.787 | [2] 0.876 | [16] 0.648 | [17] 0.439 | [19] 0.602 | [20] 0.406 | [21] 0.712 | [22] 0.851 | [3] 0.219 | [25] 0.913 | [26] 0.582 | [28] 0.508 | [30] 0.273

CC(=O)CC(=O)Nc1ccccc1Cl
inactive: [1] 1 | [6] 0.997 | [8] 0.979 | [9] 0.998 | [10] 0.97 | [11] 1.02 | [12] 0.993 | [13] 0.966 | [31] 0.995 | [15] 0.982 | [2] 1.03 | [16] 1.01 | [17] 0.993 | [18] 1.01 | [19] 0.967 | [20] 1.02 | [21] 1.02 | [22] 0.993 | [23] 0.999 | [3] 0.947 | [24] 0.987 | [25] 1.02 | [26] 1 | [4] 0.992 | [27] 1 | [28] 1.01 | [5] 1 | [29] 0.978 | [30] 0.925 | [32] 0.971

N[C@@H](CC(=O)N1CCn2c(nnc2C(F)(F)F)C1)Cc1cc(F)c(F)cc1F
inactive: S. cerevisiae deletion strains, locus YAL021C, strain ccr4, hits give low values 0.992 | S. cerevisiae deletion strains, locus YAL026C, strain drs2, hits give low values 0.97 | S. cerevisiae deletion strains, locus YAL030W, strain snc1, hits give low values 0.985 | S. cerevisiae deletion strains, locus YBL061C, strain skt5, hits give low values 0.985 | S. cerevisiae deletion strains, locus YBR009C, strain hhf1, hits give low values 0.949 | S. cerevisiae deletion strains, locus YBR023C, strain chs3, hits give low values 0.993 | S. cerevisiae deletion strains, locus YBR171W, strain sec66, hits give low values 0.992 | S. cerevisiae deletion strains, locus YBR231C, strain swc5, hits give low values 0.995 | S. cerevisiae deletion strains, locus YBR279W, strain paf1, hits give low values 0.988 | S. cerevisiae deletion strains, locus YCL011C, strain gbp2, hits give low values 0.982 | S. cerevisiae deletion strains, locus YCL016C, strain dcc1, hits give low values 0.992 | [7] 0.987 | S. cerevisiae deletion strains, locus YCL069W, strain vba3, hits give low values 0.984 | S. cerevisiae deletion strains, locus YCR088W, strain abp1, hits give low values 0.984 | S. cerevisiae deletion strains, locus YDL005C, strain med2, hits give low values 0.983 | S. cerevisiae deletion strains, locus YDL040C, strain nat1, hits give low values 0.992 | S. cerevisiae deletion strains, locus YDR001C, strain nth1, hits give low values 0.985 | S. cerevisiae deletion strains, locus YDR069C, strain doa4, hits give low values 0.971 | S. cerevisiae deletion strains, locus YDR137W, strain rgp1, hits give low values 1.01 | S. cerevisiae deletion strains, locus YDR159W, strain sac3, hits give low values 0.952 | S. cerevisiae deletion strains, locus YDR195W, strain ref2 0.941 | S. cerevisiae deletion strains, locus YDR297W, strain sur2, hits give low values 0.978 | S. cerevisiae deletion strains, locus YDR334W, strain swr1, hits give low values 0.982 | S. cerevisiae deletion strains, locus YDR335W, strain msn5, hits give low values 0.991 | S. cerevisiae deletion strains, locus YDR392W, strain spt3, hits give low values 0.887 | S. cerevisiae deletion strains, locus YEL003W, strain gim4, hits give low values 0.966 | S. cerevisiae deletion strains, locus YEL037C, strain rad23, hits give low values 0.983 | S. cerevisiae deletion strains, locus YEL061C, strain CIN8 (second series), hits give low values 0.983 | S. cerevisiae deletion strains, locus YER015W, strain faa2, hits give low values 0.978 | S. cerevisiae deletion strains, locus YER016W, strain bim1, hits give low values 0.995 | S. cerevisiae deletion strains, locus YER111C, strain swi4, hits give low values 0.988 | S. cerevisiae deletion strains, locus YER155C, strain BEM2 (second series), hits give low values 0.966 | S. cerevisiae deletion strains, locus YFR010W, strain ubp6, hits give low values 0.975 | S. cerevisiae deletion strains, locus YGL167C, strain pmr1, hits give low values 0.964 | S. cerevisiae deletion strains, locus YGL173C, strain kem1, hits give low values 0.985 | S. cerevisiae deletion strains, locus YGL227W, strain vid30, hits give low values 0.967 | S. cerevisiae deletion strains, locus YGL240W, strain doc1, hits give low values 0.981 | S. cerevisiae deletion strains, locus YGL253W, strain hxk2, hits give low values 0.996 | S. cerevisiae deletion strains, locus YHR013C, strain ard1, hits give low values 0.944 | S. cerevisiae deletion strains, locus YHR027C, strain rpn1, hits give low values 0.985 | [13] 1.03 | S. cerevisiae deletion strains, locus YHR079C, strain IRE1, hits give low values 0.985 | S. cerevisiae deletion strains, locus YHR142W, strain chs7, hits give low values 1.01 | S. cerevisiae deletion strains, locus YJL092W, strain hpr5, hits give low values 0.989 | S. cerevisiae deletion strains, locus YJL095W, strain BCK1 (second series), hits give low values 0.993 | S. cerevisiae deletion strains, locus YJL095W, strain BCK1, hits give low values 0.96 | S. cerevisiae deletion strains, locus YJL115W, strain asf1, hits give low values 0.984 | S. cerevisiae deletion strains, locus YJL129C, strain trk1, hits give low values 1.01 | S. cerevisiae deletion strains, locus YJL154C, strain vps35, hits give low values 0.987 | S. cerevisiae deletion strains, locus YJL164C, strain tpk1, hits give low values 1 | S. cerevisiae deletion strains, locus YJL166W, strain qcr8, hits give low values 0.993 | [31] 0.98 | S. cerevisiae deletion strains, locus YJR066W, strain TOR1, hits give low values 0.928 | S. cerevisiae deletion strains, locus YKL160W, strain elf1, hits give low values 1.01 | S. cerevisiae deletion strains, locus YKR026C, strain gcn3, hits give low values 0.972 | S. cerevisiae deletion strains, locus YKR091W, strain srl3, hits give low values 0.955 | S. cerevisiae deletion strains, locus YLL001W, strain dnm1, hits give low values 0.992 | S. cerevisiae deletion strains, locus YLL026W, hits give low values 0.995 | S. cerevisiae deletion strains, locus YLL041C, strain sdh2, hits give low values 0.994 | S. cerevisiae deletion strains, locus YLR027C, strain aat2, hits give low values 0.988 | S. cerevisiae deletion strains, locus YLR113W, strain HOG1, hits give low values 0.978 | S. cerevisiae deletion strains, locus YLR221C, strain rsa3, hits give low values 0.989 | S. cerevisiae deletion strains, locus YLR258W, strain gsy2, hits give low values 0.979 | S. cerevisiae deletion strains, locus YLR262C, strain YPT6 (second series), hits give low values 1 | S. cerevisiae deletion strains, locus YLR320W, strain mms22, hits give low values 0.998 | S. cerevisiae deletion strains, locus YLR342W, strain FKS1, hits give low values 0.958 | S. cerevisiae deletion strains, locus YLR357W, strain rsc2, hits give low values 0.989 | S. cerevisiae deletion strains, locus YLR370C, strain arc18, hits give low values 0.977 | S. cerevisiae deletion strains, locus YLR384C, strain iki3, hits give low values 0.969 | S. cerevisiae deletion strains, locus YML120C, strain ndi1, hits give low values 0.988 | S. cerevisiae deletion strains, locus YMR058W, strain fet3, hits give low values 0.977 | S. cerevisiae deletion strains, locus YMR125W, strain sto1, hits give low values 0.974 | S. cerevisiae deletion strains, locus YMR129W, hits give low values 0.984 | S. cerevisiae deletion strains, locus YMR205C, strain PFK2, hits give low values 0.96 | S. cerevisiae deletion strains, locus YMR231W, strain pep5, hits give low values 0.977 | S. cerevisiae deletion strains, locus YNL071W, strain lat1, hits give low values 0.979 | S. cerevisiae deletion strains, locus YNL183C, strain NPR1, hits give low values 0.898 | S. cerevisiae deletion strains, locus YNL209W, strain ssb2, hits give low values 0.986 | S. cerevisiae deletion strains, locus YNL248C, strain rpa49, hits give low values 1.01 | S. cerevisiae deletion strains, locus YNL322C, strain KRE1 (second series), hits give low values 0.975 | S. cerevisiae deletion strains, locus YNR049C, strain mso1, hits give low values 0.98 | S. cerevisiae deletion strains, locus YOR001W, strain rrp6, hits give low values 1.01 | S. cerevisiae deletion strains, locus YOR070C, strain gyp1, hits give low values 0.995 | S. cerevisiae deletion strains, locus YOR080W, strain dia2, hits give low values 0.976 | S. cerevisiae deletion strains, locus YOR083W, strain WHI5, hits give low values 1.01 | S. cerevisiae deletion strains, locus YOR106W, strain vam3, hits give low values 0.994 | S. cerevisiae deletion strains, locus YOR231W, strain MKK1, hits give low values 0.975 | S. cerevisiae deletion strains, locus YOR265W, strain rbl2, hits give low values 0.993 | S. cerevisiae deletion strains, locus YOR270C, strain vph1, hits give low values 0.984 | S. cerevisiae deletion strains, locus YOR290C, strain snf2, hits give low values 0.903 | S. cerevisiae deletion strains, locus YPL051W, strain arl3, hits give low values 1.01 | S. cerevisiae deletion strains, locus YPL078C, strain atp4, hits give low values 0.992 | S. cerevisiae deletion strains, locus YPL106C, strain sse1, hits give low values 0.976 | S. cerevisiae deletion strains, locus YPL240C, strain hsp82, hits give low values 0.965 | S. cerevisiae deletion strains, locus YPL256C, strain CLN2, hits give low values 0.981

N#CC(C#N)=Cc1ccc(-c2cc(C(F)(F)F)ccc2Cl)o1
inactive: [1] 1.01 | [6] 1.01 | [8] 1.03 | [10] 0.993 | [11] 0.997 | [12] 1.01 | [13] 0.819 | [14] 1.02 | [31] 0.997 | [15] 0.989 | [2] 0.987 | [17] 0.844 | [18] 0.99 | [19] 0.797 | [20] 0.913 | [21] 1.08 | [22] 0.996 | [23] 0.97 | [3] 0.786 | [25] 1.02 | [26] 0.923 | [4] 0.986 | [27] 0.962 | [5] 1.01 | [29] 0.899 | [30] 0.944 | [32] 0.959
